Assay in all cases: log2 fold change, soluble protein after heating vs DMSO (PISA); higher = thermal stabilisation; K562 lysate, 10 uM; active = over 0.2 and 3.5 SD of the protein, either way, in both replicates (recomputed)
Compound in one experiment: C=CC(=O)N1CCC[C@@H](n2nc(-c3ccc(Oc4ccccc4)cc3)c3c(N)ncnc32)C1 [ibrutinib]
The method, boiled down:
(§1)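 Following dounce homogenisation of K562 pellets in PBS pH 7.4 with 1 mM MgCl2, crude extract at 1 mg/mL protein was incubated for 30 min with 10 μM compound. Aliquots were then heated for 3 min over 48°C-58°C and pooled, NP-40 was added to 0.5% at 4°C, and soluble protein was recovered as the supernatant at 21,000xg for 90 min. Channel-sum-equalised TMTpro 16plex LC-MS/MS quantified this protein. Each value, from duplicates, is a log-two fold change in thermal stability relative to solvent controls.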

Compound in experiment [1]: CC(=O)c1cnc2ccc(-c3cc(Cl)c(O)c(Cl)c3)nc2c1N[C@H]1CC[C@H](CN(C)C)CC1
The method, boiled down:
as §1

Compound in the next experiment: CC(C)(C)Cn1c(N)nc2ccc(-c3[nH]c(C(C)(C)C)nc3-c3ccc(F)cc3)nc21 [ralimetinib]
The gist of the method:
as §1

Compound in experiment [2]: CC(C)(O)CC(=O)NCCn1ccc2ncnc(Nc3ccc(Oc4cccc(C(F)(F)F)c4)c(Cl)c3)c21
The gist of the method:
as §1

Compound in experiment [3]: CC(C)C1=C2N=C(C=C(N2N=C1)NCC3=CC=CC=C3)NCCCCCCN
The gist of the method: as §1

Compound in experiment [4]: CC1=C(C(CC(=O)N1)C2=CC=C(C=C2)C(F)(F)F)C(=O)NC3=C(C=C4C(=C3)C=NN4)F
The gist of the method:
as §1

Compound in experiment [5]: CC1=C(C2=C(C=C1)C(=O)C3=CC=CC=C3N2CCCN)C
The method, boiled down: as §1

Compound in experiment [6]: CC1=C(C=C(C=C1)NC(=O)C2=CC(=CC=C2)C(C)(C)C#N)NC3=CC4=C(C=C3)N=CN(C4=O)C
The method, boiled down: as §1

Compound in experiment [7]: CC1=C(C=C(C=C1)NC(=O)C2=CC(=CC=C2)N(C)C)NC(=O)C3=CC=C(C=C3)O
The method, boiled down: as §1

Compound in experiment [8]: CC1=CC=C(C=C1)SC2=C3C=C(SC3=CN=C2)C(=O)N
The gist of the method: as §1

About 8,800 targets were measured; listed, in parts, are those with a hit and a random draw of the rest. About 0.5% of all pairs of compound and target were hits. A number with no mark means an inactive call.

UniProt O15031, sequence (O15031 whole entry, looked up): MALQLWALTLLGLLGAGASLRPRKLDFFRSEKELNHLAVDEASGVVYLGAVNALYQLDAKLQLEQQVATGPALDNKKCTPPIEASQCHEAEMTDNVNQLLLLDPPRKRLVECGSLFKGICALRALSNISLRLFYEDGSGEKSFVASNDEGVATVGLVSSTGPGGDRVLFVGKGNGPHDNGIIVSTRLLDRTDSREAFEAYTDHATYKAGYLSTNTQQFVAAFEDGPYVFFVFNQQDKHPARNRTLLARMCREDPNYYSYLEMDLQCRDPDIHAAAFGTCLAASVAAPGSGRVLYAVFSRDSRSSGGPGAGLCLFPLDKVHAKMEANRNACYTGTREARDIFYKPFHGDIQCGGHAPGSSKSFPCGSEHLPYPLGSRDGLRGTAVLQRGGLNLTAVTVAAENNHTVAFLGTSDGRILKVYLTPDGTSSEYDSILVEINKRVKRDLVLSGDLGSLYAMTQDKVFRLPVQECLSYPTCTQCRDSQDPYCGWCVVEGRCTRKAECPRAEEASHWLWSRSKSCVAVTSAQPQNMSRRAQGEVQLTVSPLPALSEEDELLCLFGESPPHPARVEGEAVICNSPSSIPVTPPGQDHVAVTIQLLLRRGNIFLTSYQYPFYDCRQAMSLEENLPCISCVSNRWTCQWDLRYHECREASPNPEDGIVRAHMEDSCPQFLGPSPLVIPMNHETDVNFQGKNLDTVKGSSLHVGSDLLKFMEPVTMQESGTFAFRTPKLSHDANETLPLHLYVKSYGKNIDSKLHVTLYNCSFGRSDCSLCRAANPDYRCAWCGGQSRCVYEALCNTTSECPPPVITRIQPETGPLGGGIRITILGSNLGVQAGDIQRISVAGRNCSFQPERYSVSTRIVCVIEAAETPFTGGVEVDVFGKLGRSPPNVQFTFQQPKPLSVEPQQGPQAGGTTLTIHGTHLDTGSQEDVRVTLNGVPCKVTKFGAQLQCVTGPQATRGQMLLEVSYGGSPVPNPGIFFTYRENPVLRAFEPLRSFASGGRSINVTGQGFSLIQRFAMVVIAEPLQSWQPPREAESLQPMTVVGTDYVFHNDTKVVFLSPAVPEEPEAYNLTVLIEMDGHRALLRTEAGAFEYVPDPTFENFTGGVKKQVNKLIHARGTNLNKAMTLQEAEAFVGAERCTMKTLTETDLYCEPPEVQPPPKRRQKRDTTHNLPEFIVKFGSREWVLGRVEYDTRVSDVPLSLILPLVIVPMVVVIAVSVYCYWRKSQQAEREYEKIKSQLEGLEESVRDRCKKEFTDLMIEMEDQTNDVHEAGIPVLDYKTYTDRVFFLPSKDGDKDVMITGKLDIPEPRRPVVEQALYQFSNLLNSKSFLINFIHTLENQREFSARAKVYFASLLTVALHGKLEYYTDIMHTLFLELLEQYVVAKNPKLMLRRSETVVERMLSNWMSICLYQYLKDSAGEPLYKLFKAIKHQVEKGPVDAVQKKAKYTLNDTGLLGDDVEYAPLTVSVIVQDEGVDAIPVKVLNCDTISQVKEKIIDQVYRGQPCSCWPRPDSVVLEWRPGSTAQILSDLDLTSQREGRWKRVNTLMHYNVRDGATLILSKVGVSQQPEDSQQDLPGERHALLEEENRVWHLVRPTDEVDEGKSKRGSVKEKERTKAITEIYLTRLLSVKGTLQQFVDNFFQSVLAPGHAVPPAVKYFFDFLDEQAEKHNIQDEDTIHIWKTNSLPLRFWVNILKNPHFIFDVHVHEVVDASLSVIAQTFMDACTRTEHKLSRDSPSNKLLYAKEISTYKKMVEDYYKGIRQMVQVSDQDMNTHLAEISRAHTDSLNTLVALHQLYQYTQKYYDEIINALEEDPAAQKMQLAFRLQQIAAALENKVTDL
UniProt P06454, sequence (P06454 whole entry, looked up): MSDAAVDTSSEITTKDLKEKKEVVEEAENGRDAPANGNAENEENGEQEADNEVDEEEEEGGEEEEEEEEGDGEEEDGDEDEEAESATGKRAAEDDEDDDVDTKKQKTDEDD
UniProt Q29RF7, sequence (Q29RF7 whole entry, looked up): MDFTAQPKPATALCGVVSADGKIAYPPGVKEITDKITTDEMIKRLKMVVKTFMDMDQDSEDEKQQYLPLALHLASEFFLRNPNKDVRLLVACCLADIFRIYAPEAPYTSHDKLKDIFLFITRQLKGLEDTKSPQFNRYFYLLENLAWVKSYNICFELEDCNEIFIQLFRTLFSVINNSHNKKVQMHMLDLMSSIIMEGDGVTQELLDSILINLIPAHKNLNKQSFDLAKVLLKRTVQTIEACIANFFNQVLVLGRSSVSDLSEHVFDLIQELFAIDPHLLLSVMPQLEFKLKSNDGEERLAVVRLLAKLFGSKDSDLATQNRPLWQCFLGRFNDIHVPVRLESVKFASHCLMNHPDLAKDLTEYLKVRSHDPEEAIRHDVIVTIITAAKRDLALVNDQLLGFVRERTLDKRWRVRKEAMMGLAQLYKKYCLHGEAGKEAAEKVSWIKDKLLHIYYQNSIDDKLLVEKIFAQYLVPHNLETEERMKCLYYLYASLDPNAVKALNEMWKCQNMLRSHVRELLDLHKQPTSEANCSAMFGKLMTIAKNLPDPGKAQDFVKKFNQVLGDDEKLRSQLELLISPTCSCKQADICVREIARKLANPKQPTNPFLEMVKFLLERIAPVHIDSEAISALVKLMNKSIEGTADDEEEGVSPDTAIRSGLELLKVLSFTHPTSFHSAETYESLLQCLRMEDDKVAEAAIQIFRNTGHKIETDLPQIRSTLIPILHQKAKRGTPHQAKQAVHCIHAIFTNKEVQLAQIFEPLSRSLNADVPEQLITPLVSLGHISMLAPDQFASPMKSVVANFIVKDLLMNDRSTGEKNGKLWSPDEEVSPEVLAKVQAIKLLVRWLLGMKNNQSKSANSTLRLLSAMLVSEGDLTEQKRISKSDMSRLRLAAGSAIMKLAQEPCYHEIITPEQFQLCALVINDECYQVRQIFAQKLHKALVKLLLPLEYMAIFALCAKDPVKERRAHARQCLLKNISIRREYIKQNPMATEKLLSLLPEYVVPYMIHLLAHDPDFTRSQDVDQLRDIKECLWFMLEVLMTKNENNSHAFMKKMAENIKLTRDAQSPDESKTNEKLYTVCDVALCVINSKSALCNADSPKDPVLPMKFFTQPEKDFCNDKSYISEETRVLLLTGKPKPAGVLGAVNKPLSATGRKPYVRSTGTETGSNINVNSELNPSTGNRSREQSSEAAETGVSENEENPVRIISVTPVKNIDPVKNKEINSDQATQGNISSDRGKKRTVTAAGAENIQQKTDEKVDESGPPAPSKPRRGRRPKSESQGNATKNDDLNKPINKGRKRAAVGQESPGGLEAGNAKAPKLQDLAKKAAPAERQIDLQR
UniProt P50336, sequence (P50336 whole entry, looked up): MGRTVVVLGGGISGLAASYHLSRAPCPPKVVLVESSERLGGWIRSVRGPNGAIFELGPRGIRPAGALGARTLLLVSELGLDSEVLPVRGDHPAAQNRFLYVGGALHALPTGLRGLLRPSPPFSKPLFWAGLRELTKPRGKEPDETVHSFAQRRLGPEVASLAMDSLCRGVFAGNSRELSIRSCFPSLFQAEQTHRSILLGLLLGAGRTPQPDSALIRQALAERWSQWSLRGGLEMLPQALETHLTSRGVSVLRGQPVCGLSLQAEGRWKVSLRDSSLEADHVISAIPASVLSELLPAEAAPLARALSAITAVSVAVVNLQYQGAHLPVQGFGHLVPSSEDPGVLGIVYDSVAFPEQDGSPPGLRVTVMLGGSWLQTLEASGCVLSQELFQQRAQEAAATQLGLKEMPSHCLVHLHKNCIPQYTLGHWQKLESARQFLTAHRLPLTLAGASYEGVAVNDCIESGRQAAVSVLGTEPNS
UniProt P49642, sequence (P49642 whole entry, looked up): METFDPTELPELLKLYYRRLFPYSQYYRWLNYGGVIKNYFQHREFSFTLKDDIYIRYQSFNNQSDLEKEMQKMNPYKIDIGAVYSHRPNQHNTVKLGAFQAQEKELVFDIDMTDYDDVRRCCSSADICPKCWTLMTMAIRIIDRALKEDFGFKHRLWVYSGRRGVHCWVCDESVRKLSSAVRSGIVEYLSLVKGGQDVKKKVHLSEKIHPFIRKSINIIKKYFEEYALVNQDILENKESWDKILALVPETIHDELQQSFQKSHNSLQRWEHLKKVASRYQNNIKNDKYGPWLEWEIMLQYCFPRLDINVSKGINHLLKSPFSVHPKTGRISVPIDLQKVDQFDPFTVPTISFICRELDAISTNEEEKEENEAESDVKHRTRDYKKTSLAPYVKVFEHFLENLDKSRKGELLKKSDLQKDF
UniProt Q8TCD6, sequence (Q8TCD6 whole entry, looked up): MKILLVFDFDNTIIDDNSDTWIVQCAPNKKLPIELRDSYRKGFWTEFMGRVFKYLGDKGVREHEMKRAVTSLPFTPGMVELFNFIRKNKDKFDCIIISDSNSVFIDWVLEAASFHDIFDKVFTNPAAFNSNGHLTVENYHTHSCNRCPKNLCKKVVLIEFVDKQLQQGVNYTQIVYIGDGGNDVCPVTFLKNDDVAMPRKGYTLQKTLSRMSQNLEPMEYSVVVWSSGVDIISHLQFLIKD
UniProt P23219, sequence (P23219 whole entry, looked up): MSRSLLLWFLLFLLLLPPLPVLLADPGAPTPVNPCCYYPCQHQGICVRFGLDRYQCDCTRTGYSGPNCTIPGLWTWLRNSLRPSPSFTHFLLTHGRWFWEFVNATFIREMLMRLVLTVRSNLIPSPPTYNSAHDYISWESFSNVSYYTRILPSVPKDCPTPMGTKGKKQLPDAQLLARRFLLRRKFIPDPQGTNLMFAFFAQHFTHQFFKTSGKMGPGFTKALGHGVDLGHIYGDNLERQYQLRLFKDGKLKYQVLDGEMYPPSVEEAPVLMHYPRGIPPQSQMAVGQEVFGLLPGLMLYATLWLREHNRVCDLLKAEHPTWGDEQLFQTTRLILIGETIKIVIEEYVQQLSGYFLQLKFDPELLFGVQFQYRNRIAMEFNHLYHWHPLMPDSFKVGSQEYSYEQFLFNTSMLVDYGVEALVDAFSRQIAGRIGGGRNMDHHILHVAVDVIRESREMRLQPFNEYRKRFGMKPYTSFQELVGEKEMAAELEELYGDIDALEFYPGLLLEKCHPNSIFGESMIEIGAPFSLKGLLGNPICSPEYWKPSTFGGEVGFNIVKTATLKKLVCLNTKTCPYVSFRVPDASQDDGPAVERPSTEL

For the target PKN1 isoform 2 (UniProt Q16512), the log2 fold change was 0.011 with ibrutinib; -0.107 in experiment [1]; -0.001 in the experiment with ralimetinib; 0.008 in [2]; 0.006 in experiment [3]; 0.091 in [4]. The log2 fold change in experiment [5] was 0.021; in experiment [6], 0.048; in experiment [7] it was 0.035; in [8], 0.05.
In the case of PDS5A (UniProt Q29RF7), the log2 fold change with ibrutinib is 0; in [1], 0.013; with ralimetinib, 0.008; in experiment [2], -0.017; in experiment [3] it was -0.029; in experiment [4], 0.023. For the same target, the log2 fold change was -0.038 in experiment [5], 0.017 in experiment [6], 0.031 in experiment [7] and 0.039 in [8].
With PIP4K2A (UniProt P48426), the log2 fold change with ibrutinib was -0.052; in experiment [1], 0.086; with ralimetinib it was 0.032; in [2], -0.053; in experiment [3] it was -0.043; in experiment [4] it was -0.017. The log2 fold change in [5] was -0.019; in [6], -0.002; in [7], -0.028; in experiment [8], -0.026.
As for PHOSPHO2 (UniProt Q8TCD6), the log2 fold change with ibrutinib is -0.01; in [1], 0.039; with ralimetinib, 0.003; in [2] it was 0.035; in [3] it was 0.012; in experiment [4] it was -0.017. For the same target, the log2 fold change is 0.018 in experiment [5], 0.006 in experiment [6], 0.048 in experiment [7] and 0.056 in experiment [8].
Regarding PRKACA (UniProt P17612), the log2 fold change with ibrutinib is 0.021; in experiment [1], 0.767 (active); with ralimetinib, 0.029; in [2] it was -0.106; in experiment [3], -0.045; in experiment [4], 0.059. The log2 fold change was -0.046 in experiment [5], -0.118 in [6], -0.008 in [7] and -0.057 in experiment [8].
Consider PPP3CA isoform 2 (UniProt Q08209), for which the log2 fold change with ibrutinib was 0.017; in [1], 0.012; with ralimetinib, -0.01; in experiment [2] it was -0.052; in [3] it was -0.014; in experiment [4], 0. Moreover, the log2 fold change in experiment [5] was -0.03; in experiment [6], 0.03; in [7], 0.028; in [8], -0.012.
As to PLXNB2 (UniProt O15031), the log2 fold change with ibrutinib was 0.019; in experiment [1], 0.016; with ralimetinib, 0.035; in experiment [2], -0.026; in [3], -0.03; in [4] it was 0.033. The log2 fold change in [5] is 0.006; in experiment [6], -0.02; in experiment [7], -0.003; in experiment [8], -0.016.
Turning to PRKCB isoform 2 (UniProt P05771), the log2 fold change with ibrutinib was -0.017; in experiment [1], 0.548 (active); with ralimetinib, 0.02; in experiment [2], 0; in experiment [3] it was 0.013; in experiment [4], 0.002. In addition, the log2 fold change in experiment [5] is -0.055; in experiment [6] it was 0.042; in experiment [7], -0.009; in [8], -0.113.
As to PYURF (UniProt Q96I23), the log2 fold change in the experiment with ibrutinib is 0.189; in experiment [1], -0.026; with ralimetinib, -0.005; in [2], 0.079; in experiment [3], 0.016; in [4], 0.058. In addition, the log2 fold change in [5] is -0.05; in experiment [6] it was 0.084; in experiment [7] it was 0.012; in [8], -0.026.
Consider PPOX (UniProt P50336), for which the log2 fold change with ibrutinib is 0.067; in experiment [1] it was -0.008; with ralimetinib, 0.001; in experiment [2] it was 0.091; in experiment [3] it was 0.301; in experiment [4], -0.022. The log2 fold change is -0.138 in [5], 0.105 in experiment [6], 0.006 in experiment [7] and 0.012 in experiment [8].
Consider PRIM1 (UniProt P49642), for which the log2 fold change with ibrutinib was -0.016; in experiment [1], 0.014; with ralimetinib, 0.056; in [2], 0.056; in experiment [3] it was 0.016; in experiment [4], 0.027. The log2 fold change in experiment [5] is -0.019; in experiment [6], 0.015; in experiment [7], 0.011; in [8], 0.02.
For the target PPME1 isoform 4 (UniProt Q9Y570), the log2 fold change was 0.042 with ibrutinib; 0.009 in [1]; 0.008 with ralimetinib; 0.018 in experiment [2]; -0.001 in experiment [3]; -0.021 in experiment [4]. Besides, the log2 fold change in experiment [5] is -0.004; in experiment [6], -0.011; in experiment [7], -0.023; in experiment [8] it was 0.012.
With PIP4K2B (UniProt P78356), the log2 fold change is -0.002 with ibrutinib; 0.043 in [1]; 0.016 with ralimetinib; 0.023 in experiment [2]; -0.032 in experiment [3]; -0.043 in experiment [4]. Also, the log2 fold change in experiment [5] was -0.022; in experiment [6], 0.087; in experiment [7] it was -0.044; in experiment [8], -0.031.
As to PTGS1 isoform 6 (UniProt P23219), the log2 fold change with ibrutinib is 0.109; in experiment [1] it was 0.022; with ralimetinib, -0.001; in [2] it was -0.075; in experiment [3], -0.043; in experiment [4] it was 0.023. The log2 fold change in [5] was -0.039; in experiment [6], 0.023; in [7] it was -0.011; in experiment [8], -0.026.
Regarding PTMA (UniProt P06454), the log2 fold change with ibrutinib was 0.015; in experiment [1], 0.028; with ralimetinib, -0.121; in [2], 0.009; in experiment [3], 0.004; in experiment [4] it was -0.068. The log2 fold change in experiment [5] is 0.006; in experiment [6], 0.023; in experiment [7] it was -0.015; in experiment [8], 0.002.

Source of the values: the supplement of paper PMC10849652.
